Screening results: PubChem BioAssay, National Center for Advancing Translational Sciences (NCATS)
A selection: hits, their analogues and other compounds. The true share with any hit is near 7.1%.
ELG1 genotoxic: genotoxicity induction in ELG1-luciferase HEK293T cells | HEK293T ELG1-luciferase reporter, luminescence, 16 h | Potency, µM (titrated, usually from 46 µM), usual class: activators | 330,000 compounds, 1.3% hits; further: nearly all actives have a fitted effect of over 60% in size
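HEK293T cells expressing luciferase-tagged ELG1 were exposed to compound or DMSO vehicle for 16 hr at 37 °C and 5% CO2. Luciferase activity was then measured with ONE-Glo after 30 min at room temperature.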
A-T KAP1 phos: potential ataxia-telangiectasia treatment; Potency, µM (doses to about 57.5 µM), most hits filed as activators; AID 485349; 320,000 compounds, 0.19% hits; F2112 A-T fibroblasts, KAP-1 phosphorylation AlphaLISA; neocarzinostatin DNA damage 30 min before lysis; further: nearly all actives have a fitted effect of over 45% in size
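hTERT-immortalized A-T patient fibroblasts (F2112), 500 cells/well in OPTI-MEM, 1% FBS, got compounds for 60 min, then NCS for 30 min at 37C. Lysates were then assayed for phospho-KAP-1 by AlphaLISA (anti-pKAP1 donor, anti-KAP1 acceptor beads), 6 hr at 25C.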
MCF10A rereplic: DNA re-replication induction in MCF 10a cells; Potency, µM (titrated, usually from 46.1 µM), hits mostly activators; 350,000 compounds, 2.9% hits; AID 624296; MCF 10A DNA re-replication, Hoechst nuclear intensity, 48 h; further: nearly all actives have a fitted effect of over 50% in size
SW480 rerep: DNA re-replication induction in SW480 cells | AID 624297 | SW480 DNA re-replication, Hoechst DNA content imaging, 48 h | Potency, µM (doses to about 46.1 µM), actives largely listed as activators | 340,000 compounds, 1.8% hits; further: nearly all actives have a fitted effect of over 55% in size
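Readout is total intensity of Hoechst-stained nuclei, excited at 405 nm and collected at 500-530 nm. Compound treatment lasted 48 hr at 37 C in 5% CO2 before staining.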
ELG1 DNA repair: inhibitors of ELG1-dependent DNA repair in HEK293T cells | HEK293T ELG1-luciferase reporter, luminescence, 16 h; DNA damage induced by 5-fluorouridine | Potency, µM (series often up to 46.1 µM), usual class: inhibitors | 330,000 compounds, 2.3% hits; further: nearly all actives have a fitted effect of over 55% in size
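In this reporter screen, reduction of luminescence relative to DMSO vehicle indicated activity. Compounds and 5-fluorouridine were added together to 2,000 cells per well, incubated for 16 hr at 37 °C, then developed with ONE-Glo.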
p53 reactivator: restores transcriptional activity of mutant p53 | H1299 p53-A138V BP100-luciferase reporter, luminescence, 24 h | AID 504706 | Potency, µM (top dose mostly 92.2 µM), most hits filed as activators | 320,000 compounds, 0.063% hits; further: nearly all actives have a fitted effect of over 45% in size
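H1299 (p53-null), stable ts p53-A138V + BP100-Luc; 1000 cells/well, Opti-MEM/10% FBS; cpd 4 pt, 1:5; 24 h, 37 deg C, 5% CO2; detection reagent 10 min RT; luminescence.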
Each line names hits and unclear results; the compound was inactive in the other large screens. The call rests on the fitted dose curve; in most records, active means well fitted curve in the direction sought with a large enough effect; inconclusive means small, poorly fitted or top-dose-only effect, or another doubt; inactive means no such curve, though single readings can be large; an effect the other way counts as inactive or inconclusive.

CC1CCN(S(=O)(=O)c2ccc3c(c2)oc(=O)n3CC(=O)NCc2ccc3c(c2)OCO3)CC1	ELG1 DNA repair 10µM
Cc1ccc(NC(=O)CN(CCc2ccccc2)S(C)(=O)=O)cc1	MCF10A rereplic inconclusive
CCCCNc1c(-c2ccc(SC3CCCCC3)c(OC)c2)nc2ccc(Cl)cn12	MCF10A rereplic inconclusive
O=C(CN1C(=O)NC2(CCCC2)C1=O)NNC(=O)c1ccccc1F	none
COCCOC(=O)c1[nH]c2c(c1C)C(=O)CC(c1cc(OC)c(OC)c(OC)c1)C2 (configuration not stated)	ELG1 DNA repair 8.2µM
Cc1ccc(S(=O)(=O)N2CCSC2=Nc2ccccc2)cc1	none (no result: MCF10A rereplic, SW480 rerep)
CCn1c(=O)c(C(=O)CN2CCN(S(=O)(=O)c3cc(C)ccc3C)CC2)c(N)n(Cc2ccccc2)c1=O	MCF10A rereplic inconclusive, ELG1 DNA repair 6.5µM
